Experimental data published in PubChem BioAssay (EPA / NIEHS).
Where “and” joins values, the source holds several entries; their conditions need not be identical. Equal entries are not always repeated. Inconclusive results are not listed. Some compounds were tested as several samples or in several runs, with calls that do not always agree. Calls of active or inactive are those of the source. Rule for the calls, unless noted: active = hit-call score of the fitted dose curve at least 0.9, where 1 is the maximum; inconclusive = response in the unintended direction; inactive = score below 0.9.

Experiments:
[1] = target: Retinoic acid receptor RXR-alpha (Homo sapiens) (UniProt P19793); assay: OT_NURR1_NURR1RXRa_0480: Odyssey Thera (OT) 8-hour HEK293T Protein Complementation Assay for Nurr1/retinoid X receptor (RXR) (AID 2283385)
In short: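 Interaction of Nurr1 with RXRα read as reconstituted reporter fluorescence in a HEK293T fragment-complementation system, 8 h post-treatment; increase over DMSO baseline analysed.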

[2] = target: Retinoic acid receptor RXR-alpha (Homo sapiens) (UniProt P19793); assay: OT_NURR1_NURR1RXRa_1440: Odyssey Thera (OT) 24-hour HEK293T Protein Complementation Assay for Nurr1/retinoid X receptor (RXR) (AID 2283386)
In short: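 Gain in fluorescence, fitted relative to DMSO, reflects Nurr1–RXRα association in HEK293T cells after 24 h dosing. Bait and prey are each linked to a reporter-protein fragment that reassembles on interaction.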

[3] = target: Peroxisome proliferator-activated receptor gamma (Homo sapiens) (UniProt P37231); assay: OT_PPARg_PPARgSRC1_0480: Odyssey Thera (OT) 8-hour Protein-Complementation Assay for Peroxisome Proliferator-activated Receptor Gamma / SRC-1 Co-activator (AID 2283387);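 note: nuclear to cytoplasmic split Venus YFP fluorescence ratio reporting PPARg SRC-1 interaction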
In short: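 Protein-fragment complementation of split Venus YFP reports PPARg/SRC-1 interaction in HEK293T (transfected 48 h before treatment), exposed 8 h. Readout: N/C fluorescence ratio at 488 nm from imaging, Draq5 for segmentation, positive fit relative to DMSO.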

[4] = target: Peroxisome proliferator-activated receptor gamma (Homo sapiens) (UniProt P37231); assay: OT_PPARg_PPARgSRC1_1440: Odyssey Thera (OT) 24-hour Protein-Complementation Assay for Peroxisome Proliferator-activated Receptor Gamma/ SRC-1 Co-activator (AID 2283388);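 note: nuclear to cytoplasmic ratio of reconstituted Venus YFP fluorescence in fixed imaged cells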
In short: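 Transient HEK293T, YFP fragments 1-158/159-239 (mutant IFP1/IFP2) fused to PPARg/SRC-1; 24 h dosing; fix 4% formaldehyde, Draq5; Opera imaging 488/635 nm; N/C ratio, gain vs DMSO.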

[5] = read-out: Tumor necrosis factor receptor superfamily member 6 (Homo sapiens) (UniProt P25445); assay: LTEA_HepaRG_FAS: Life Technologies and Expression Analysis (LTEA) Assay for Fas cell surface death receptor (FAS) using HepaRG (AID 2283447; active = hit-call score of the fitted dose curve at least 0.9, where 1 is the maximum; inactive = score below 0.9); conditions: mRNA level, 48 h; actives raise or lower the signal
In short: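 Differentiated human HepaRG cells, pre-cultured 48 h, were exposed in duplicate for 48 h to 8-point half-log concentrations (top 100 uM, 0.5% DMSO) in serum-free induction medium; FAS mRNA measured by qRT-PCR, normalized to ACTB/GAPDH/POLR2A, bidirectional fit versus DMSO.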

[6] = read-out: Cyclin D2 (CCND2), CCND2 (gene 894); assay: LTEA_HepaRG_CCND2: Life Technologies and Expression Analysis (LTEA) Assay for Cyclin D2 (CCND2) using HepaRG (AID 2283449; active = hit-call score of the fitted dose curve at least 0.9, where 1 is the maximum; inactive = score below 0.9;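 note: CCND2 transcript measured by TaqMan qRT-PCR and normalised to three housekeeping genes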); conditions: mRNA level, 48 h; actives raise or lower the signal
In short: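 In this HepaRG study, an eight-point concentration series (max 100 uM, 0.5% DMSO) is applied for 48 h. CCND2 mRNA change is derived by qRT-PCR normalised to ACTB, GAPDH and POLR2A.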

[7] = read-out: Cyclin Dependent Kinase Inhibitor 1A (CDKN1A), CDKN1A (gene 1026); assay: LTEA_HepaRG_CDKN1A: Life Technologies and Expression Analysis (LTEA) Assay for Cyclin Dependent Kinase Inhibitor 1A (CDKN1A) using HepaRG (AID 2283450; active = hit-call score of the fitted dose curve at least 0.9, where 1 is the maximum; inactive = score below 0.9); conditions: mRNA level, 48 h; actives raise or lower the signal
In short: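 Cryopreserved HepaRG cells were plated and cultured 48 h, then switched to serum-free induction medium. Chemicals (eight half-log concentrations, top 100 uM, 0.5% DMSO) were applied for 48 h. Lysates underwent qRT-PCR for CDKN1A with housekeeping normalization.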

[8] = read-out: catalase (CAT), CAT (gene 847); assay: LTEA_HepaRG_CAT: Life Technologies and Expression Analysis (LTEA) Assay for catalase (CAT) using HepaRG (AID 2283452; active = hit-call score of the fitted dose curve at least 0.9, where 1 is the maximum; inactive = score below 0.9;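 for AC50: TaqMan qRT-PCR signal normalized to ACTB GAPDH and POLR2A housekeeping genes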); conditions: mRNA level, 48 h; actives raise or lower the signal
In short: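 Differentiated HepaRG cells in serum-free induction medium were dosed 48 h in duplicate, eight half-log concentrations from 100 uM in 0.5% DMSO. Transcript measured by TaqMan qRT-PCR, normalised to ACTB/GAPDH/POLR2A, fitted bidirectionally against DMSO.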

[9] = read-out: flavin-containing dimethylaniline monooxygenases 3 (FMO3), FMO3 (gene 2328); assay: LTEA_HepaRG_FMO3: Life Technologies and Expression Analysis (LTEA) Assay for flavin-containing dimethylaniline monooxygenases 3 (FMO3) using HepaRG (AID 2283453; active = hit-call score of the fitted dose curve at least 0.9, where 1 is the maximum; inactive = score below 0.9;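 for AC50: FMO3 transcript by TaqMan qRT-PCR normalized to ACTB GAPDH and POLR2A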); conditions: mRNA level, 48 h; actives raise or lower the signal
In short: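 FMO3 transcript quantified by TaqMan qRT-PCR against three housekeeping genes after 48 h chemical exposure of HepaRG cells. Eight-point half-log series, top 100 uM, 0.5% DMSO vehicle; phenobarbital 1mM induction control; up- or down-regulation fitted.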

[10] = read-out: Cytochrome P450 (CYP1A1), CYP1A1 (gene 1543); assay: LTEA_HepaRG_CYP1A1: Life Technologies and Expression Analysis (LTEA) Assay for Cytochrome P450 (CYP1A1) using HepaRG (AID 2283454; active = hit-call score of the fitted dose curve at least 0.9, where 1 is the maximum; inactive = score below 0.9); conditions: mRNA level, 48 h; actives raise or lower the signal
In short: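 Induction of CYP1A1 mRNA in a human hepatic cell line was measured 48 h after dosing, with 1 mM phenobarbital as induction positive control and 0.5% DMSO vehicle as baseline for bidirectional curve fitting.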

[11] = read-out: CFLAR gene, CFLAR (gene 8837); assay: LTEA_HepaRG_CFLAR: Life Technologies and Expression Analysis (LTEA) Assay for CFLAR gene using HepaRG (AID 2283455; active = hit-call score of the fitted dose curve at least 0.9, where 1 is the maximum; inactive = score below 0.9); conditions: mRNA level, 48 h; actives raise or lower the signal
In short: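 Gain- or loss-of-signal changes in CFLAR transcript were fitted bidirectionally relative to 0.5% DMSO. Cells (HepaRG, duplicate wells) were dosed for 48 h across eight half-log concentrations topping at 100 uM; quantitation by TaqMan qRT-PCR.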

[12] = CEETOX_H295R_OHPREG: CeeTox H295R High-throughput Steroidogenesis Assay for OH-Pregnenolone (OHPREG) (AID 2283434; active = hit-call score of the fitted dose curve at least 0.9, where 1 is the maximum; inactive = score below 0.9); conditions: actives raise or lower the signal
In short: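 Readout: HPLC-MS/MS of 17alpha-hydroxypregnenolone in medium after 48 h chemical exposure of H295R cells pretreated with forskolin. Values fitted bidirectionally relative to DMSO; chemicals reducing viability to 20–70% were retested after 10-fold dilution.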

[13] = CEETOX_H295R_OHPROG: CeeTox H295R High-throughput Steroidogenesis Assay for OH-Progesterone (OHPROG) (AID 2283435; active = hit-call score of the fitted dose curve at least 0.9, where 1 is the maximum; inactive = score below 0.9;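 for AC50: 17alpha-hydroxyprogesterone secreted into medium measured by HPLC-MS/MS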); conditions: actives raise or lower the signal
In short: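 Medium steroid levels read by LC-MS/MS after 48 h chemical treatment (0.1% DMSO) of human adrenal H295R cells that had been forskolin-primed (10 uM, 48 h). Gain or loss fitted against DMSO; MTT cytotoxicity checked per well.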

[14] = CEETOX_H295R_PROG: CeeTox H295R High-throughput Steroidogenesis Assay for Progesterone (PROG) (AID 2283442; active = hit-call score of the fitted dose curve at least 0.9, where 1 is the maximum; inactive = score below 0.9;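 for AC50: human H295R adrenal cells primed with 10 µM forskolin before dosing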); conditions: actives raise or lower the signal
In short: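 Adrenal H295R line, forskolin-stimulated (10 uM, 48 h) before dosing. 48 h exposure, 0.1% DMSO vehicle. Secreted progesterone by reverse-phase HPLC with ESI+ MS/MS quantification; DMSO-normalised bidirectional curve fit.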

[15] = CEETOX_H295R_CORTIC: CeeTox H295R High-throughput Steroidogenesis Assay for Corticosterone (CORTIC) (AID 2283437; active = hit-call score of the fitted dose curve at least 0.9, where 1 is the maximum; inactive = score below 0.9;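 note: corticosterone secreted into medium quantified by mass spectrometry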;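 for AC50: human H295R adrenal cells prestimulated with forskolin before chemical exposure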); conditions: actives raise or lower the signal
In short: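 Steps: seed H295R, adhere overnight; 10 uM forskolin 48 h; replace with chemical (0.1% DMSO) 48 h; extract medium with MTBE; quantify corticosterone by HPLC-MS/MS; score bidirectionally vs DMSO.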

[16] = CEETOX_H295R_CORTISOL: CeeTox H295R High-throughput Steroidogenesis Assay for Cortisol (AID 2283438; active = hit-call score of the fitted dose curve at least 0.9, where 1 is the maximum; inactive = score below 0.9); conditions: actives raise or lower the signal
In short: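 Cortisol measured by HPLC-MS/MS after MTBE extraction of medium from H295R cells exposed 48 h to chemical (0.1% DMSO), following 48 h prestimulation with 10 uM forskolin. Viability assessed by MTT in the same wells.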

[17] = CEETOX_H295R_DOC: CeeTox H295R High-throughput Steroidogenesis Assay for DOC (AID 2283439; active = hit-call score of the fitted dose curve at least 0.9, where 1 is the maximum; inactive = score below 0.9); conditions: actives raise or lower the signal
In short: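 11-Deoxycorticosterone quantified in medium by MTBE extraction and HPLC-MS/MS after 48 h chemical exposure (0.1% DMSO) of forskolin-primed (10 uM, 48 h) H295R cells. Same-well MTT viability; data fitted bidirectionally against DMSO.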

[18] = CEETOX_H295R_ESTRONE: CeeTox H295R High-throughput Steroidogenesis Assay for Estrone (AID 2283441; active = hit-call score of the fitted dose curve at least 0.9, where 1 is the maximum; inactive = score below 0.9;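 for AC50: human adrenal H295R cells prestimulated with forskolin for two days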); conditions: actives raise or lower the signal
In short: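 Estrone secreted into medium quantified by LC-MS/MS after dansyl chloride derivatization, following 48 h chemical exposure (0.1% DMSO final) of forskolin-prestimulated (10 uM, 48 h) H295R cells; gain or loss fitted against DMSO; MTT viability in same wells.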

[19] = CEETOX_H295R_ANDR: CeeTox H295R High-throughput Steroidogenesis Assay for Androstenedione (ANDR) (AID 2283436; active = hit-call score of the fitted dose curve at least 0.9, where 1 is the maximum; inactive = score below 0.9;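 note: human H295R adrenal cells exposed for 48 h with androstenedione measured in medium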); conditions: actives raise or lower the signal
In short: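 Steroidogenesis in H295R adrenal cells after 48 h dosing; androstenedione quantified by LC-MS/MS, with DMSO as negative control and baseline for bidirectional curve fitting.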

[20] = CEETOX_H295R_ESTRADIOL: CeeTox H295R High-throughput Steroidogenesis Assay for Estradiol (AID 2283440; active = hit-call score of the fitted dose curve at least 0.9, where 1 is the maximum; inactive = score below 0.9;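 note: estradiol secreted into medium quantified by LC-MS/MS after dansyl derivatisation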); conditions: actives raise or lower the signal
In short: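 Following OECD 456 with minor changes, H295R cells received 10 uM forskolin for 48 h and then test chemical for 48 h. Hormone output was read by HPLC-MS/MS, with cytotoxic concentrations diluted until MTT viability reached ≥70%.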

Measured: AC50

Peroxisome proliferator-activated receptor gamma (Homo sapiens), sequence (P37231 whole entry, looked up, the tested form may be a part): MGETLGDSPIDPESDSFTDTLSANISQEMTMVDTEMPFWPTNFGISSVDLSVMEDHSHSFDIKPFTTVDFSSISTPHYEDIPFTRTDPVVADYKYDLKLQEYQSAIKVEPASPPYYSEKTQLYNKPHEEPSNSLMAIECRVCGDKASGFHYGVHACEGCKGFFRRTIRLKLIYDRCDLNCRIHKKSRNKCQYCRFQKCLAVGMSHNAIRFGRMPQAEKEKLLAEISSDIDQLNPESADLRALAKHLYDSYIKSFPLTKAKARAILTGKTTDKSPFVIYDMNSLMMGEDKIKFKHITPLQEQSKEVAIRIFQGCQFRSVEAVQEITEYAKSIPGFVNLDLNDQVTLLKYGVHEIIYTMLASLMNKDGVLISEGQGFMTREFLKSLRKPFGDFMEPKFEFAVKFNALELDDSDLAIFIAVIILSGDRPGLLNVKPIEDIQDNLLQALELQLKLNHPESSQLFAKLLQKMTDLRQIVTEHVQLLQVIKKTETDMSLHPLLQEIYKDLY
Retinoic acid receptor RXR-alpha (Homo sapiens), sequence (P19793 whole entry, looked up, the tested form may be a part): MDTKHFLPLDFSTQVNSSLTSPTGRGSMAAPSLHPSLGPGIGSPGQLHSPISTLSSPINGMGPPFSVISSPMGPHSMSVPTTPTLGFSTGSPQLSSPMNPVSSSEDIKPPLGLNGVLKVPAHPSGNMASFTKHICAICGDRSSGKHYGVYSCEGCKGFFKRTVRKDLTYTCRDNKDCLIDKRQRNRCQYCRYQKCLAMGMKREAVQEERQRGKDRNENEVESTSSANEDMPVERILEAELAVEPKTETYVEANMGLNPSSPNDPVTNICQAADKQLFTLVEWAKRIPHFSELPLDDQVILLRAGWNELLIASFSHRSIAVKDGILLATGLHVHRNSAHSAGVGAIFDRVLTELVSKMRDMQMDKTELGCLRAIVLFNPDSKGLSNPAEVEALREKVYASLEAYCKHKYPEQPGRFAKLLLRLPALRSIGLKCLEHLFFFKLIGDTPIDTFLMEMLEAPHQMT

CC(C)(C)c1cc(O)ccc1O
inactive: [1] | [2] | [3] | [4] | [5] | [6] | [7] | [8] | [9] | [10] | [11]
active: [1] 69.5 µM

Cl/C=C/Cl
inactive: [1] | [2]

O=C(O)C(Cl)(Cl)Cl
active: [8] 0.207 µM | [10] 50 µM
inactive: [1] | [2] | [3] | [4] | [5] | [6] | [7] | [8] | [9] | [10] | [11]

C[C@]12CCC(=O)C[C@@H]1CC[C@@H]1[C@@H]2CC[C@]2(C)[C@@H](O)CC[C@@H]12
active: [2] 40.3 µM | [12] 0.0791 µM | [14] 1.08 µM | [10] 35.7 µM
inactive: [1] | [2] | [3] | [4] | [13] | [5] | [6] | [7] | [8] | [9] | [11]

OCC(O)CCl (stereo not given)
inactive: [1] | [2] | [3] | [4]

CN(C)N=O
inactive: [1] | [2] | [3] | [4] | [5] | [6] | [7] | [8] | [9] | [10] | [11]

BrCCBr
inactive: [1] | [2] | [3] | [4]

Oc1ccc(-c2ccccc2)cc1
active: [2] 50 µM | [12] 74.2 µM | [13] 13.1 µM | [15] 14 µM
inactive: [1] | [3] | [4] | [16] | [17] | [18]

CCOP(=S)(OCC)Oc1nc(Cl)c(Cl)cc1Cl
inactive: [2] | [3] | [4] | [13] | [15] | [17] | [20] | [18] | [5] | [7] | [8] | [9] | [11]
active: [1] 83.4 µM and 71 µM | [2] 85.3 µM | [12] 80.5 µM | [19] 60.7 µM | [16] 81.6 µM | [14] 39.3 µM | [10] 34.4 µM

CC1(C)CCC(Cc2ccc(Cl)cc2)C1(O)Cn1cncn1 (stereo not given)
inactive: [1] | [2] | [3] | [4]
active: [12] 0.143 µM | [13] 0.0959 µM | [14] 0.0359 µM

CCC(=O)C(CC(C)N(C)C)(c1ccccc1)c1ccccc1 (stereo not given)
active: [9] 46.7 µM | [10] 55.3 µM
inactive: [1] | [2] | [3] | [4] | [5] | [6] | [7] | [8] | [11]

COc1ccc(C=O)cc1OC
inactive: [1] | [2] | [3] | [4]

ClC(Cl)=C(Cl)C(Cl)=C(Cl)Cl
inactive: [1] | [2] | [3] | [4]

c1cc[c]([Hg][c]2ccccc2)cc1
inactive: [3]
active: [1] 29.7 µM | [2] 63.4 µM | [4] 50 µM

COc1cc(-c2ccc(N)c(OC)c2)ccc1N
inactive: [1] | [2] | [3] | [4] | [12] | [13] | [14] | [5] | [6] | [7] | [8] | [9] | [11]
active: [2] 67.1 µM and 41.3 µM and 50 µM | [12] 82.6 µM | [13] 1.9 µM | [14] 35.4 µM | [9] 72.6 µM | [10] 20.6 µM and 24.2 µM

Cn1sc(Cl)cc1=O
inactive: [1] | [2] | [3] | [4] | [5] | [6] | [7] | [8] | [9] | [10] | [11]

Fc1ccc(C2(Cn3cncn3)OC2c2ccccc2Cl)cc1 (stereo not given)
active: [12] 0.645 µM | [13] 2.06 µM | [16] 3.04 µM | [17] 2.08 µM | [20] 1.5 µM | [18] 2.03 µM
inactive: [1] | [2] | [3] | [4] | [15] | [14]

CNC(=O)O/N=C/C(C)(C)S(C)=O (stereo not given)
inactive: [1] | [2] | [3] | [4]

CC12CC1(C)C(=O)N(c1cc(Cl)cc(Cl)c1)C2=O (stereo not given)
inactive: [1] | [2] | [3] | [4] | [12] | [16] | [17] | [14] | [5] | [6] | [7] | [8] | [9] | [10] | [11]
active: [13] 20.9 µM | [19] 30.9 µM | [15] 14.1 µM
